16 sequences from article PMC5700166 can be followed below.

Common to all, as to assay: protein-binding microarray (PBM); PBM: ~300 nM protein, 6 mM HEPES pH 7.8, 80 mM KCl, 0.5 mM EDTA, 0.5 mM EGTA, 6% glycerol, 35 ng/ul poly-dIdC, 1% milk, 1 h, room temperature; Ap Aiptasia and Nv Nematostella (sea anemones) / Co Capsaspora / Aq Amphimedon (sponge) / Dm Drosophila / Hu human; RHD is the Rel homology domain; high values mean tight binding
Conditions in all cases: dsDNA, one strand shown

One experiment has as its target T1, GST-Ap-NF-kB RHD (Exaiptasia pallida (Aiptasia), UniProt A0A913YAJ5 2-422).
T1 sequence: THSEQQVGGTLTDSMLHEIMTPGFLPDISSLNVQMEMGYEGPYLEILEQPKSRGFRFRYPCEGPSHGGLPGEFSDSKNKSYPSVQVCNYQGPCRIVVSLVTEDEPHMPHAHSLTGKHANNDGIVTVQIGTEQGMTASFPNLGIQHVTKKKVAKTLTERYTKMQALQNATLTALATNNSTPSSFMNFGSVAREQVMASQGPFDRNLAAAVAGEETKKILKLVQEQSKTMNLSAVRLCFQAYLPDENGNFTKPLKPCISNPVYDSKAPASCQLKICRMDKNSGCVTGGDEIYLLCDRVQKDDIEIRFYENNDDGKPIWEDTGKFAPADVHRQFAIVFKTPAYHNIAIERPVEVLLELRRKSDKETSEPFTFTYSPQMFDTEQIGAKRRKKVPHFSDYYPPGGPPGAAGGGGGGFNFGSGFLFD

In a further experiment the target is T2, GST-Co-NF-kB (Capsaspora owczarzaki, UniProt F1ARL5 200-546).
T2 sequence: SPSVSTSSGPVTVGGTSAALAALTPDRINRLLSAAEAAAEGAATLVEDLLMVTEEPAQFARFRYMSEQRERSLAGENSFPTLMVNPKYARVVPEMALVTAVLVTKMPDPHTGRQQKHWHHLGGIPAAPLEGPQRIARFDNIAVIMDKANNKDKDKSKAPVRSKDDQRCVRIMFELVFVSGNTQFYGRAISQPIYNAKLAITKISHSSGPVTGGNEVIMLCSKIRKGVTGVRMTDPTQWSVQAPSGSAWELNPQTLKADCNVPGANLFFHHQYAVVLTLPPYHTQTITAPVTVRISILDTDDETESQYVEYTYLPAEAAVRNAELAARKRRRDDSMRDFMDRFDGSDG

Another experiment deals with T3, GST-Dm-Relish (Drosophila melanogaster, UniProt Q94527 99-473).
T3 sequence: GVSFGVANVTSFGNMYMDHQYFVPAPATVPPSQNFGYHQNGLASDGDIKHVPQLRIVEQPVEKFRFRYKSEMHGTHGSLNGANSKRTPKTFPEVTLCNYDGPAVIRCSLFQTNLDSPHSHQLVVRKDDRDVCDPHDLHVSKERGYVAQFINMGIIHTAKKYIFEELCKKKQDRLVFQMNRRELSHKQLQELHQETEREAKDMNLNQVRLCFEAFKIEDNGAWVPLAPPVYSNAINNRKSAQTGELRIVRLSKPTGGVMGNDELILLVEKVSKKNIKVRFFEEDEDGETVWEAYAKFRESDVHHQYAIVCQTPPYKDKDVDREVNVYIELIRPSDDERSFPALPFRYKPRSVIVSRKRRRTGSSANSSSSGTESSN

The target in a further experiment is T4, GST-Aq-NF-kB (Amphimedon queenslandica, UniProt A9Y5G7 2-389).
T4 sequence: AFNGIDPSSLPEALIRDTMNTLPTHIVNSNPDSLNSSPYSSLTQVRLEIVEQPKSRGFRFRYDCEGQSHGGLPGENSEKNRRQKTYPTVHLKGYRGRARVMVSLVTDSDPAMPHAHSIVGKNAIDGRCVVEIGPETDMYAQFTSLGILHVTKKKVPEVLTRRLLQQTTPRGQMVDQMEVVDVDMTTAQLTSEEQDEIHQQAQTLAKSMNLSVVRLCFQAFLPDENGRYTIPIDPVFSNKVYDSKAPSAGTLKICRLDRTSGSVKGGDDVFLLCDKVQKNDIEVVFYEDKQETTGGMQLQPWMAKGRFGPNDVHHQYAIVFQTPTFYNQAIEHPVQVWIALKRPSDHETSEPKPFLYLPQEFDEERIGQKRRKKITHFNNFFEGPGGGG

Experiment [1] concerns the target T5, GST-Nv-NF-kB (Ser allele) (Nematostella vectensis, UniProt A7UNT2 2-411).
T5 sequence: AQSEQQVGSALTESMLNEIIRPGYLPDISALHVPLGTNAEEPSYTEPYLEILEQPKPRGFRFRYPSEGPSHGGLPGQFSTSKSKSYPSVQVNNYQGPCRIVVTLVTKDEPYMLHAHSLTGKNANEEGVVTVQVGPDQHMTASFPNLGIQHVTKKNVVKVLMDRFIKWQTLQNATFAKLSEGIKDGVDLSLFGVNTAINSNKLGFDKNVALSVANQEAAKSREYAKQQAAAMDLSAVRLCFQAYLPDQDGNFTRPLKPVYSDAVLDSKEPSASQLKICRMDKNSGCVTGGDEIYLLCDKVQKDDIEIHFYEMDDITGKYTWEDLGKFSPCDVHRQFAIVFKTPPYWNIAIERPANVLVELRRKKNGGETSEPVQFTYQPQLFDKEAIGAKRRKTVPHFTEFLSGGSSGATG

Turning to “CCGATTAACATCAGGGCTTCCCATGATGTTAATCGGGTCTTGATTCGCTTGACGCTGCTG”, the binding signal was 1.44 z-score in the experiment with GST-Ap-NF-kB RHD, 1.01 z-score with GST-Co-NF-kB, 8.36 z-score with GST-Dm-Relish and 3.5 z-score in the experiment with GST-Aq-NF-kB.

“CCGATTAACATCATAAGGGGTGTTGATGTTAATCGGGTCTTGATTCGCTTGACGCTGCTG”: the binding signal stood at 2.3 z-score in the experiment with GST-Ap-NF-kB RHD, 1.09 z-score with GST-Co-NF-kB and 1.91 z-score in the experiment with GST-Aq-NF-kB.

Regarding “CCGATTAACATCAGGGGTACACATGATGTTAATCGGGTCTTGATTCGCTTGACGCTGCTG”, the binding signal in the experiment with GST-Ap-NF-kB RHD was 1.77 z-score; with GST-Co-NF-kB, 4.09 z-score; in the experiment with GST-Dm-Relish it was 1.13 z-score; with GST-Aq-NF-kB, 1.07 z-score.

As to “CCGATTAACATCACTTCCCCCCCTGATGTTAATCGGGTCTTGATTCGCTTGACGCTGCTG”, the binding signal in the experiment with GST-Ap-NF-kB RHD came out at 5.69 z-score; in experiment [1], 5.01 z-score; in the experiment with GST-Co-NF-kB, 8 z-score; with GST-Dm-Relish, 4.33 z-score; in the experiment with GST-Aq-NF-kB, 4.94 z-score.

In the case of “CCGATTAACATCAAGCCCCCCCTTGATGTTAATCGGGTCTTGATTCGCTTGACGCTGCTG”, the binding signal with GST-Ap-NF-kB RHD turned out to be 4.63 z-score; in experiment [1], 4.35 z-score; with GST-Co-NF-kB, 3.04 z-score; with GST-Dm-Relish, 4.77 z-score; in the experiment with GST-Aq-NF-kB it was 4.92 z-score.

With “CCGATTAACATCACACCCCAACATGATGTTAATCGGGTCTTGATTCGCTTGACGCTGCTG”, the binding signal was 1.38 z-score with GST-Ap-NF-kB RHD, 2.16 z-score with GST-Co-NF-kB and 1.02 z-score in the experiment with GST-Aq-NF-kB.

As to “CCGATTAACATCACCCCAACCCCTGATGTTAATCGGGTCTTGATTCGCTTGACGCTGCTG”, the binding signal with GST-Ap-NF-kB RHD turned out to be 2.55 z-score; with GST-Co-NF-kB, 3.44 z-score; with GST-Dm-Relish, 2.69 z-score; with GST-Aq-NF-kB, 2.27 z-score.

Regarding “CCGATTAACATCAAGGTGTTCCCTGATGTTAATCGGGTCTTGATTCGCTTGACGCTGCTG”, the binding signal with GST-Ap-NF-kB RHD was found to be 1.65 z-score; with GST-Co-NF-kB, 2.38 z-score; in the experiment with GST-Dm-Relish, 4.31 z-score; with GST-Aq-NF-kB, 2.49 z-score.

With “CCGATTAACATCACTCCCCCCCCTGATGTTAATCGGGTCTTGATTCGCTTGACGCTGCTG”, the binding signal in the experiment with GST-Ap-NF-kB RHD worked out at 5.73 z-score; in the experiment with GST-Co-NF-kB, 6.72 z-score; with GST-Dm-Relish, 4.43 z-score; in the experiment with GST-Aq-NF-kB, 4.65 z-score.

Turning to “CCGATTAACATCACCCTTGGGAATGATGTTAATCGGGTCTTGATTCGCTTGACGCTGCTG”, the binding signal in the experiment with GST-Ap-NF-kB RHD was found to be 1.03 z-score; in the experiment with GST-Co-NF-kB, 2.46 z-score; with GST-Aq-NF-kB, 2.01 z-score.

For “CCGATTAACATCAGGAATGCCCATGATGTTAATCGGGTCTTGATTCGCTTGACGCTGCTG”, the binding signal with GST-Ap-NF-kB RHD was 1.27 z-score; with GST-Dm-Relish, 1.49 z-score; with GST-Aq-NF-kB it was 1.96 z-score.

Take “CCGATTAACATCACGGGATTGCCTGATGTTAATCGGGTCTTGATTCGCTTGACGCTGCTG”: the figures for the binding signal with GST-Ap-NF-kB RHD, with GST-Dm-Relish and with GST-Aq-NF-kB were 1.39 z-score, 2.08 z-score and 2.41 z-score, respectively.

In the case of “CCGATTAACATCAGGAAACACCATGATGTTAATCGGGTCTTGATTCGCTTGACGCTGCTG”, the figures for the binding signal in the experiment with GST-Ap-NF-kB RHD, with GST-Dm-Relish and with GST-Aq-NF-kB were 1 z-score, 1.77 z-score and 1.49 z-score, respectively.

In the case of “CCGATTAACATCAGGAAAGCCCATGATGTTAATCGGGTCTTGATTCGCTTGACGCTGCTG”, the binding signal in the experiment with GST-Ap-NF-kB RHD came out at 1.24 z-score; with GST-Dm-Relish, 4.29 z-score; in the experiment with GST-Aq-NF-kB it was 3.12 z-score.

In the case of “CCGATTAACATCAGGCAATCCCATGATGTTAATCGGGTCTTGATTCGCTTGACGCTGCTG”, the binding signal was 1 z-score with GST-Ap-NF-kB RHD, 2.82 z-score with GST-Dm-Relish and 1.38 z-score with GST-Aq-NF-kB.

“CCGATTAACATCAGGGGTGCCCATGATGTTAATCGGGTCTTGATTCGCTTGACGCTGCTG”: the binding signal with GST-Ap-NF-kB RHD worked out at 1.69 z-score; in the experiment with GST-Dm-Relish, 3.52 z-score; in the experiment with GST-Aq-NF-kB it was 1.5 z-score.
